Bioassay records as filed in PubChem BioAssay.
An excerpt weighted towards active compounds, which were near 3.7% of everything screened.
A549 viability = A549 cytotoxicity, counter-screen for Nrf2 inhibitors. A549 ARE-Fluc cells, CellTiter-Fluor viability, 18-24 h. Potency, µM (doses to about 46 µM), actives largely listed as inhibitors. hit rate 0.16% among 390,000
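Cytotoxicity counterscreen: CellTiter-Fluor fluorescence was measured in A549 ARE_Fluc cells after 18-24 h of compound exposure in a concentration series. The subsequent BugLite luminescent read reports ARE-luciferase activity.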
Nrf2 block = inhibitors of Nrf2 signaling; A549 ARE-Fluc reporter, luciferase luminescence, 18-24 h; Potency, µM (series often up to 46 µM), most hits filed as inhibitors; hit rate 2.1% among 360,000; AID 504444; note: nearly all actives have a fitted effect of over 60% in size
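Cells were seeded and rested 2 h, then exposed to compounds for 18-24 h. CellTiter-Fluor was read first as a viability measure. BugLite was added 15 min before the final luminescent read of ARE-luciferase activity in A549 cells.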
ELG1 repair inh = blocks ELG1-dependent DNA repair in HEK293T cells; HEK293T ELG1-luciferase reporter, luminescence, 16 h; DNA damage induced by 5-fluorouridine; Potency, µM (series often up to 46.1 µM), usual class: inhibitors; hit rate 2.3% among 330,000; note: nearly all actives have a fitted effect of over 55% in size
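Step one: seed 2,000 cells per well. Step two: pin-transfer compound or DMSO alongside 5-fluorouridine. Step three: incubate 16 hr, 37 °C, 5% CO2. Step four: add ONE-Glo, wait 30 min, read luminescence.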
Nrf2 activator = activators of Nrf2 (ARE) signaling. AREc32 ARE-luciferase reporter (MCF7-derived line), luminescence, 24 h. Potency, µM (top dose mostly 46.1 µM), hits mostly activators. hit rate 0.31% among 410,000. AID 624171; note: nearly all actives have a fitted effect of over 65% in size
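AREc32 cells carrying an ARE-driven firefly luciferase reporter were seeded at 1000 cells/well in OPTI-MEM with 5% FBS, then exposed to compound for 24 hr at 37 deg C. Luminescence was read with Steady-Glo after 30 min at RT.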
Of the large screens only hits and unclear results are named; the others gave an inactive call; ! = not active in a repeat. Calls come from the whole dose curve; as a rule, active = well fitted curve in the direction sought with a large enough effect; inconclusive = small, poorly fitted or top-dose-only effect, or another doubt; inactive = no such curve, though single readings can be large; an effect the other way counts as inactive or inconclusive.

O=C(O)[C@@H]1C[C@H](C(=O)O)N1	none (no result: ELG1 repair inh, Nrf2 activator)
COc1ccc(CCNC(=O)CCN2C(=O)c3cccc4cccc(c34)C2=O)cc1OC	none
CCN(Cc1ccccc1)S(=O)(=O)c1ccc(C(=O)Nc2nnc(-c3ccccc3OC)o2)cc1	Nrf2 block 13µM, ELG1 repair inh inconclusive
CC(C)CC(=O)/C=C/n1c(=S)oc2ccccc21	ELG1 repair inh inconclusive, Nrf2 activator 11µM
Cc1ccc(CNC(=O)c2cnn3c(C)c(Cc4c(F)cccc4Cl)c(C)nc23)cc1	none (no result: Nrf2 block, ELG1 repair inh)
CCC(C)Sc1ccc([C@H]2N[C@@](CC(C)C)(C(=O)OC)[C@H]3C(=O)N(CC)C(=O)[C@@H]23)cc1 (stereo partly drawn)	ELG1 repair inh inconclusive
CC1(C(=O)NCCc2ccccc2)Cc2c(-c3cccc(C(F)(F)F)c3)ccnc2O1 (stereo not drawn)	none (no result: A549 viability, Nrf2 block, ELG1 repair inh)
CCN(CC)C(=O)C1CCN(c2cc(C)nc3c(-c4ccc(OC)c(OC)c4)c(C)nn23)CC1	none (no result: ELG1 repair inh)
O=C(CCCn1c(=S)[nH]c2ccc(Br)cc2c1=O)N1CCN(c2ccccn2)CC1	A549 viability inconclusive, Nrf2 block inconclusive, ELG1 repair inh 18µM
COc1ccc2nc(NC(=O)C3CCCN(S(=O)(=O)c4cccc5nsnc45)C3)sc2c1 (stereo not drawn)	Nrf2 block inconclusive, ELG1 repair inh 12µM
O=C(NC1CCCCC1)N1CCN(c2ccc([N+](=O)[O-])cc2)CC1	Nrf2 block 23.1µM, ELG1 repair inh inconclusive
Cc1ccc(F)c(S(=O)(=O)NC(=O)C2(C)CCN2C(=O)CC2CCCCC2)c1 (stereo not drawn)	none (no result: A549 viability, Nrf2 block, ELG1 repair inh)
COc1ccc(C(=O)N2CCCC(c3nc(-c4cc(OC)c(OC)c(OC)c4)no3)C2)cc1 (stereo not drawn)	ELG1 repair inh 7.31µM
Cc1ccc2c(=O)cc(C(=O)Nc3cccc(Cl)c3C)oc2c1C	none (no result: ELG1 repair inh)
O=c1oc2ccccc2cc1-c1csc(Cc2nc(-c3ccc(Cl)cc3)cs2)n1	Nrf2 block 20.6µM, ELG1 repair inh inconclusive
COC(=O)C1(C)COP(=O)(NC23CC4CC(CC(C4)C2)C3)OC1 (stereo not drawn)	none (no result: ELG1 repair inh)
COc1ccc(N2CCN(CC(=O)Nc3ccccc3C(=O)NC(C)c3ccccc3)CC2)cc1 (stereo not drawn)	none (no result: A549 viability, Nrf2 block, ELG1 repair inh)
COc1ccc2cc1Oc1ccc(cc1)C[C@H]1c3cc(c(OC)cc3CCN1C)Oc1c(OC)c(OC)cc3c1[C@H](C2)N(C)CC3	A549 viability 6.51µM, Nrf2 block inconclusive
CSCCC(NS(=O)(=O)c1ccc2c(c1)OCCO2)C(=O)N(C)Cc1ccccc1F (stereo not drawn)	ELG1 repair inh 16µM
N/C(=N/O)c1ccccc1N1CCC(Cc2ccccc2)CC1	Nrf2 block inconclusive, ELG1 repair inh 15µM
COc1ccc(S(=O)(=O)N2CCCC2)cc1OC	none
CCOc1ccc(CCn2c(-c3ccco3)nc3ccccc3c2=O)cc1OCC	Nrf2 block inconclusive, ELG1 repair inh 9.2µM
O=C(c1ccc(S(=O)(=O)N2CCCCC2)cc1)N1CCN(CCN2C(=O)c3cccc4cccc(c34)C2=O)CC1	Nrf2 block inconclusive, ELG1 repair inh 3.26µM
Cc1cc(NC(=O)c2cc(-c3ccc(C)s3)nc3ccccc23)no1	none
ClCCn1c(CCl)nc2ccc(Cl)cc21	none (no result: A549 viability, Nrf2 block, ELG1 repair inh)
CCN(CC)c1ccc(NC(=O)CCS(=O)(=O)c2cc3c(cc2Cl)NC(=O)CO3)c(C)c1	A549 viability inconclusive, Nrf2 block 16µM (no result: ELG1 repair inh)
Cc1cccc(C(=O)Nc2cccc(OCc3cc(=O)n4cccc(C)c4n3)c2)c1	none (no result: Nrf2 block, ELG1 repair inh)
COC(=O)c1ccc(OCC2c3cc(OC)c(OC)cc3CCN2C(=O)c2ccccc2C)cc1 (stereo not drawn)	none (no result: Nrf2 block, ELG1 repair inh)
C=CCNC(=O)c1ccc(Cn2c(=S)[nH]c3cc4c(cc3c2=O)OCO4)cc1	ELG1 repair inh inconclusive
Cc1cccc(N2CCN(C(=O)c3cccc(S(=O)(=O)N4CCCCC4)c3)CC2)c1C	A549 viability inconclusive, Nrf2 block inconclusive, ELG1 repair inh 13µM
O=S1(=O)CCN(Cc2ccncc2)CC1	none (no result: A549 viability, Nrf2 block, ELG1 repair inh)
CCNc1cccc(S(=O)(=O)N2CCN(S(=O)(=O)c3ccc4c(c3)OCCO4)CC2)c1	Nrf2 block inconclusive (no result: ELG1 repair inh, Nrf2 activator)
CN(C)c1ccc(C(=O)/C=C/c2ccco2)cc1	Nrf2 block inconclusive, ELG1 repair inh inconclusive, Nrf2 activator inconclusive
Cc1ccc2c(c1)N(CC(=O)NCCCN1CC(C)CC(C)C1)C(=O)c1cccnc1O2 (stereo not drawn)	none
CC(C)CC(=O)OC1C(N2CCOCC2)c2c(ccc(/C=C/C(=O)N3CCOCC3)c2O)OC1(C)C (stereo not drawn)	ELG1 repair inh 16µM
CC(=O)Nc1ccc(S(=O)(=O)N2CCCN(S(=O)(=O)c3ccc4c(c3)OCCO4)CC2)cc1	Nrf2 block inconclusive (no result: ELG1 repair inh, Nrf2 activator)
CC1CCN(CCc2nc3cc(NC(=O)COc4ccc([N+](=O)[O-])cc4)ccc3n2C)CC1	A549 viability inconclusive
COc1ccc(/C=N/n2c(SC)nnc2-c2ccccc2)c(OC)c1OC	Nrf2 block inconclusive, ELG1 repair inh 8.2µM
